# Results: PubChem BioAssay AID652001 (The Scripps Research Institute Molecular Screening Center, 2013)
# Biological target: Acyl-protein thioesterase 2 (Homo sapiens) (UniProt O95372)
# Test: LYPLA2 enzyme kinetics with inhibitors – biochemical, substrate-based fluorescence, Ki, Km, Vmax, late-stage follow-up (AID 652001)
# Conditions: recombinant LYPLA2, resorufin acetate hydrolysis fluorescence, measured here: LYPLA2 (no test compound); Km: enzyme Km; Vmax: enzyme Vmax
# Acyl-protein thioesterase 2 (Homo sapiens), sequence (O95372 whole entry, looked up): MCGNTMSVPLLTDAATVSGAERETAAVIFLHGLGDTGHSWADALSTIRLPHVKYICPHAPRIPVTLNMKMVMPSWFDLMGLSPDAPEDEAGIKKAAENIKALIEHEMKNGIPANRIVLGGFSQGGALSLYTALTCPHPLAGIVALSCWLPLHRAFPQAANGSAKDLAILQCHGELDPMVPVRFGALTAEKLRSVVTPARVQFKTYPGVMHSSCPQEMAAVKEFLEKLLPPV
smiles,measurement,value
COc1ccc(N2CCN(C(=O)c3cc4c(s3)-c3ccccc3S(=O)(=O)C4)CC2)cc1,Km,24.4 µM
same,Vmax,13.8 nM
